In the library only some 20% were active in any assay of this set; here they are far more common.
Shiga toxin inh = Shiga toxin inhibition. inhibition, % at 38.7 µM. actives 9.2% (n = 290,000). Vero cells, Shiga toxin protein synthesis inhibition reporter; in the data active = inhibition mostly above about 28%, no sharp cut-off; inactive = mostly below about 43%; also: 0% is about no effect
CHX counter = counter-screen hit for Shiga toxin inhibitors, cycloheximide; AID 2314; actives 12% (n = 300,000); cell reporter, cycloheximide protein synthesis inhibition counterscreen; max response, %; in the data active = max response mostly above about 13%, no sharp cut-off; inactive = mostly below about 14%; also: read at 38.3 µM for the half of the compounds with a filed dose; 0% is about no effect
Pf growth 96h = inhibits malaria parasite growth, 96 h | P. falciparum luciferase reporter growth, 96 h | Potency, µM (series often up to 28.7 µM), for inactives: top-dose activity change, negative = inhibition, hits mostly inhibitors | actives 6.9% (n = 320,000); also: potency is read from the fitted curve at half-maximal effect; % is scaled to controls: 0 for no effect and ±100 for the full control effect
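Two-generation exposure (96 h) targets delayed-death phenotype. Reporter parasites carrying integrated firefly luciferase, in red cells at 2% hematocrit and 0.05% parasitemia final, kept at 37 C, 5% CO2; luminescence loss indicates inhibition.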
HCMV inh = blocks human cytomegalovirus replication. HFF cells, HCMV-luciferase reporter, 72 h; active compounds read low. activity change, negative = inhibition, % at 57.5 µM. actives 4.5% (n = 410,000). AID 1259415; in the data active = activity change below about -60%; inconclusive = no clear call, values can overlap the other calls; inactive = above about -39%; also: % is scaled to controls: 0 for no effect and ±100 for the full control effect
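Cell-based, HFFs, 1000 cells/well, 16 h 37C; cpds in DMSO + HCMV-luc, MOI 1 PFU/cell; 72 h 37C; OneGlo luminescence after 5 min RT; norm. to buffer vs Salinomycin 10uM.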
Pf growth 48h = inhibits P. falciparum growth in the first generation, 48 h. actives 5.9% (n = 310,000). P. falciparum luciferase growth in erythrocytes, 48 h. Potency, µM (doses to about 28.7 µM), for inactives: top-dose activity change, negative = inhibition, usual class: inhibitors; also: potency is read from the fitted curve at half-maximal effect; % is scaled to controls: 0 for no effect and ±100 for the full control effect
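Luciferase-expressing P. falciparum in infected erythrocytes (2% hematocrit, 0.1% parasitemia final) in RPMI 1640/0.5% Albumax were exposed to compound for 48 hours at 37 C, 5% CO2; growth read as luminescence.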
* = called active by the depositor; ? = inconclusive; / = no result shown. Unless noted, calls follow the shape of the dose curve; as a rule, active = well fitted inhibition curve with a large enough effect; inconclusive = small, poorly fitted or top-dose-only effect, or another doubt; inactive = no such curve, though single readings can be large or run the other way.

SMILES	Shiga toxin inh	CHX counter	Pf growth 96h	HCMV inh	Pf growth 48h
Cc1nn(CC(=O)NCCN2CCOCC2)c(=O)c2cc3sccc3n12	-3	-3	19%	0	9%
Cc1nc2cc(C(=O)OCC(=O)N(CC(C)C)C3CCS(=O)(=O)C3)ccc2n1-c1ccccc1 (stereo not given)	-8	-4	?	-96*	-14%
CCOc1ccccc1NC(=O)c1ccc2c(Cl)c3c(nc2c1)CCC3	/	/	/	31	/
CCC(COC)NCc1cn(-c2ccc(F)cc2F)nc1-c1ccccc1C (stereo not given)	-15	-3	9%	-20	?
CCN(c1ccccc1)S(=O)(=O)c1c(-c2ccc(C)cc2)csc1C(=O)OC	17	14	/	-67*	/
Cc1ccc(-n2c3c(c(=O)[nH]c2=O)C(NC(=O)c2ccccc2F)(C(F)(F)F)C(=O)N3)cc1C (stereo not given)	/	/	/	-5	/
CCOc1ccc(N(CC(=O)NCc2cccs2)S(=O)(=O)c2c(C)noc2C)cc1	-14	-5	?	-60*	/
CCCOc1ccc(C(=O)Nc2ccc(NC(=O)c3ccccc3)c(Br)c2)cc1	/	/	/	9	/
Cc1csc2nc(CNS(=O)(=O)c3cccnc3)cn12	/	/	/	19	/
COc1cc(OC)cc(C(=O)NCC(=O)OCC(=O)c2ccc3c(c2)-c2ccccc2C3)c1	8	6	40%	-30	4%
COc1cccc2sc3cc(NCCCN4CCOCC4)ccc3c(=O)c12	/	/	/	-39	/
CCCSc1oc(-c2cccs2)nc1S(=O)(=O)c1ccc(C)cc1	/	/	/	-24	/
NNC(=S)NCc1ccccc1	-8	-2	9.3µM*	-23	?
Cc1[nH]c2ccccc2c1C1=NNC(=Nc2ccc(F)cc2)SC1	-4	-4	8.3µM*	?	?
N#C/C(=C\c1cccc(O)c1)c1nc2ccccc2o1	85*	59*	141%	-31	52%
CCC1=C(OC(=O)N(CC)CC)N2C(=O)OC(=NCC3CC3)[C@]2(Cc2ccccc2)[C@H]2C1=CC[C@H]1C(=O)N(CC(=O)OC)C(=O)[C@H]12	-5	-3	7.4µM*	10	5.9µM*
Cc1cc(C)cc(NC(=O)c2nnn(Cc3cc(C)ccc3C)c2N)c1	14	-3	10µM*	/	?
O=C(OCn1ncc(Br)c(Br)c1=O)c1ccc(F)cc1	13	24*	?	/	/
CCCCn1c(CNC(=O)C23CC4CC(CC(C4)C2)C3)nnc1SC(C)CC (stereo not given)	-14	-9	?	-20	10µM*
CCCCC#Cc1cncc(C(=O)N/N=C/c2cccc(OC)c2)c1	-8	-1	28%	22	?
COc1ccc(N2CCN(c3cc(C)nc4ccc(OC)cc34)CC2)cc1	-12	-8	?	-3	13µM*
COc1ccccc1C(C)NCC(=O)Nc1ccccc1C(F)(F)F (stereo not given)	15	12	-9%	-40	-7%
CCOC(=O)C1CCCN(C(=O)c2ccccc2NC(C)=O)C1 (stereo not given)	0	-1	/	69	-3%
COc1cc2ncnc(NCCCN3CCOCC3)c2cc1OC	-7	-1	?	20	?
Cc1ccc(CNC(=O)CSc2nc3ccsc3c(=O)n2Cc2ccccc2F)cc1	/	/	/	93	/
SMILES	Shiga toxin inh	CHX counter	Pf growth 96h	HCMV inh	Pf growth 48h
CCOc1ccc(OCCOCCn2c(-c3ccc(Cl)cc3)nc3ccccc3c2=O)cc1	/	/	/	5	/
O=c1c(O)c(-c2ccc(O)c(O)c2)oc2cc(O)cc(O)c12	25	30*	-5%	-25	?
CCC(=O)Nc1ccccc1-c1nc2ccccc2n(CC(=O)Nc2ccccc2OC)c1=O	/	/	/	10	/
COC(=O)[C@@H](CC(C)C)NS(=O)(=O)N(Cc1ccccc1)[C@@H](CC(C)C)C(=O)OC	/	/	?	?	13µM*
Cc1nnc(NC(=O)c2csc3c2CCCC3)s1	6	1	-4%	46	41%
O=c1[nH]c(CSc2nnnn2-c2ccccc2)nc2ccccc12	-17	1	?	4	3%
O=C(c1ccco1)N1CCN(Cc2csc(-c3ccccc3Cl)n2)CC1	83*	50*	18%	21	-14%
COc1cc(/C=C/C(=O)OCC(=O)Nc2nnc(-c3ccccc3)o2)cc(OC)c1OC	/	/	?	8	14%
CCCn1cc(S(=O)(=O)c2ccc(CC)cc2)c(=O)c2cc(F)c(N(CC)CC)cc21	/	/	/	7	/
O=C(Nc1ccc(F)c(Cl)c1)c1cc(S(=O)(=O)N2CCCc3ccccc32)ccc1F	/	/	/	-32	/
Cc1ccccc1NC(=O)c1c(C)oc2ccc(O)c(CN3CCCCCC3)c12	/	/	/	-30	/
Cc1nc(-c2ccc(F)cc2)c(CC(=O)N(C)CC(=O)Nc2ccc(Br)cc2C)s1	/	/	?	-14	5.2µM*
O=S(=O)(c1ccc2c(c1)OCCO2)N1CCN(S(=O)(=O)c2cccc[n+]2[O-])CC1	7	5	/	/	/
CCOC(=O)N1CCN(C(=O)c2oc3ccc(S(=O)(=O)N(CC)CC)cc3c2C)CC1	-4	6	-10%	-23	5.2µM*
CCOc1cccc2cc(C(=O)NCc3ccccc3Cl)c(=O)oc12	1	4	-15%	-16	?
Cc1ccc(N(CC(=O)NC2CCCCCC2)S(=O)(=O)c2c(C)nn(C)c2C)cc1	-16	-2	12µM*	-27	0%
CCn1ccc2cc(S(=O)(=O)N3CCCN(C(=O)Nc4ccccc4OC)CC3)ccc21	/	/	/	-9	/
Cc1ccc(CC(=O)N/N=C/c2ccc(OC(=O)c3ccc([N+](=O)[O-])cc3)cc2)cc1	-12	-1	?	-29	-4%
CCCNC(=O)CSCc1nc(-c2ccc(SC)cc2)oc1C	35	26*	?	-27	-4%
O=C(/C=C/c1ccccc1)Nc1cccnc1	33*	28*	?	56	98%
COc1ccccc1C(=O)Oc1ccc(C(C)(C)C)cc1	73	29*	31%	9	/
COc1ccc(Br)cc1CNC(=O)C1CCCN(c2nc3ccccc3o2)C1 (stereo not given)	-6	-5	5.9µM*	-12	4%
Cn1cc(C(=O)Nc2ccc(F)c(Cl)c2)cn1	43	10	2%	149	35%
CN(C)c1nc(Nc2ccccc2)nc(N(C)C)n1	14	3	0%	50	31%
O=C(COC(=O)c1cc(-c2ccccc2)nc2ccccc12)c1ccc(Br)cc1	/	/	/	5	/
COc1ccc(C=NNC(=S)Nc2ccc(F)cc2)cc1OC	/	/	/	-61*	/
CCOc1ccc(S(=O)(=O)NCCC(=O)N2CC(C)CC(C)C2)cc1 (stereo not given)	/	/	7%	-15	-28%
CCN(CC)S(=O)(=O)c1ccc(C(=O)NC(=S)N2CCN(c3ccccc3O)CC2)cc1	/	/	/	-3	/

Source: PubChem
